High-throughput results from PubChem.
The entries come from a sample that favours hits as a whole.
Sm TGR inh – blocks Schistosoma mansoni thioredoxin glutathione reductase | purified TGR, DTNB reduction, TNB absorbance 405 nm | Potency, µM (series often up to 114 µM), most hits filed as inhibitors | 360,000 compounds, 3% hits | AID 485364; note: nearly all actives have a fitted effect of over 60% in size
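First, TGR (20 nM dispensed) and NADPH were mixed with compound. Second, a 15 min room-temperature incubation followed. Third, further NADPH and then DTNB were added to start the reaction. Finally, TNB absorbance was monitored kinetically.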
LmPK inh – inhibitors of Leishmania mexicana pyruvate kinase; purified LmPK, Kinase-Glo ATP luminescence, 1 h; Potency, µM (doses to about 57.5 µM), actives largely listed as inhibitors; 290,000 compounds, 0.37% hits; AID 1721
Target sequence (Q27686 whole entry, looked up): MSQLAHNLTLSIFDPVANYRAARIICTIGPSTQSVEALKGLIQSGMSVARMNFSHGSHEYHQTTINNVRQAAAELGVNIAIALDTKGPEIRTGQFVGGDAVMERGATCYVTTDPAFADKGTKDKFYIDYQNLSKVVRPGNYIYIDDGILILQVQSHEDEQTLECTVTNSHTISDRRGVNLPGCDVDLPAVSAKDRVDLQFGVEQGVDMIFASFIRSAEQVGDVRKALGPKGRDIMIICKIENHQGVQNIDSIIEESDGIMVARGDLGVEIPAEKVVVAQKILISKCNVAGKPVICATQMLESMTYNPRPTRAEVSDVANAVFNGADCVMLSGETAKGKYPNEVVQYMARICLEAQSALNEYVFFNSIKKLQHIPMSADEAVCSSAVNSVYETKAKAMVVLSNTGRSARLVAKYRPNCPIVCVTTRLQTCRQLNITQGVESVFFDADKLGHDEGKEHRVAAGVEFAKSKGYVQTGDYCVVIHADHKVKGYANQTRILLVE
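Purified LmPK (0.1 nM) with 0.5 mM PEP and 0.1 mM ADP in imidazole buffer pH 7.2 with MgCl2/KCl, 1 h at room temperature. ATP formed was read by luciferase luminescence and normalized to no-enzyme and uninhibited controls.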
Shiga inhibitor – Shiga toxin inhibition | 290,000 compounds, 9.2% hits | inhibition, % at 38.7 µM | Vero cells, Shiga toxin protein synthesis inhibition reporter | AID 2315; in the data active = inhibition mostly above about 28%, no sharp cut-off; inactive = mostly below about 43%
FBPA Giardia inh – Giardia lamblia aldolase inhibition; A8B2U2; purified Giardia FBPA; Potency, µM (doses to about 59.6 µM), most hits filed as inhibitors; 290,000 compounds, 0.71% hits; note: nearly all actives have a fitted effect of over 55% in size
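40 nM FBPA preincubated 10 min at RT with compound (up to 57.5 uM final), then substrate plus GAPDH/TPI/NAD/arsenate coupling and diaphorase/resazurin added. Fluorescence read after 20 min at RT, 525/598 nm.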
CHX counter – counter-screen for Shiga toxin inhibitors: cycloheximide protein synthesis inhibition; cell reporter, cycloheximide protein synthesis inhibition counterscreen; max response, %; 300,000 compounds, 12% hits; AID 2314; in the data active = max response mostly above about 13%, no sharp cut-off; inactive = mostly below about 14%; note: read at 38.3 µM for the half of the compounds with a filed dose
Tb PYK inh – T. brucei pyruvate kinase inhibition; TbPYK enzyme, Kinase-Glo Plus ATP luminescence, 45 min; Potency, µM (highest dose often 76.8 µM), actives largely listed as inhibitors; 410,000 compounds, 0.12% hits; note: nearly all actives have a fitted effect of over 50% in size
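Assay buffer: 50 mM TEA pH 7.2, 100 mM KCl, 10 mM MgCl2, 0.05% BSA, 0.01% Tween-20. Pyruvate kinase from T. brucei plus substrate met compound, then ADP (130 uM final). Luminescence was read post 45 min RT.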
A number is an active result; n = inactive; u = inconclusive; x = no result shown; + = active, no number; [ ] = dose if it differs, or a comment. Unless noted, calls come from the whole dose curve; as a rule, active = well fitted curve in the direction sought with a large enough effect; inconclusive = small, poorly fitted or top-dose-only effect, or another doubt; inactive = no such curve, though single readings can be large; an effect the other way counts as inactive or inconclusive.

SMILES	Sm TGR inh	LmPK inh	Shiga inhibitor	FBPA Giardia inh	CHX counter	Tb PYK inh
Nc1nnc(-c2ccc(Cl)cc2)o1	n	n	n	n	n	n
NC(=O)c1ccc(C(F)(F)F)n(Cc2ccc(F)c(F)c2)c1=O	n	n	n	n	n	n
C/C(=N\OC(=O)c1ccc(C)cc1)c1sc(C)nc1C	n	u	n	n	32	n
C=CCOC(=O)c1[nH]c2c(c1C)C(=O)CC(c1ccco1)C2 (stereo not drawn)	45µM	n	n	n	n	n
COC(=O)NC(c1cccc(F)c1)C(C(C)=O)C(=O)OC (stereo not drawn)	x	x	x	n[12.9 µM]	x	x
O=C(O)c1nccnc1C(=O)Nc1ccccc1-c1ccccc1	n	n	n	n	n	n
COc1ccc2nc(NC(=O)c3ccc(S(=O)(=O)N4CCCC(C)C4)cc3)sc2c1 (stereo not drawn)	n	x	x	x	x	n
Cn1cccc1/C=C1\C(=O)NC(=O)N(Cc2ccco2)C1=O	40µM	n	n	n	n	n
CCn1ccc(C(=O)Nc2ccc3c(c2)CCC3)n1	n	n	113.2	x	n	n
Cc1cccc(C)c1NC(=O)Cn1c(=O)n(CCCS(=O)(=O)C2CCCCC2)c(=O)c2ccccc21	n	x	x	x	x	n
O=C(NC(=S)NCc1ccccc1)c1ccccc1	x	n	n	n	n	n
O=C(Oc1ccc([N+](=O)[O-])cc1)c1cncc(Br)c1	17.8µM	n	n	n	n	n
CCCN1Cc2cccc(C(=O)Nc3ccc(C(C)=O)cc3)c2C1=O	n	x	x	x	x	n
CC(C)c1ccc(NC(=S)N(C)CCc2ccccn2)cc1	n	n	88	n	30	n
COC(=O)c1ccc2cc(OC)c(OC)cc2c1	x	x	x	x	x	n
COc1ccc(CC(=O)Nc2cc(C)ccn2)cc1	n	n	86.3	n	42.0	n
CCOc1ccc(NC(=O)CN2CCN(Cc3ccccc3)S2(=O)=O)cc1	n	x	x	x	x	n
Cc1nnsc1Sc1ccccn1	n	n	n	n	n	n
CCOC(=O)c1sc(N)c(C(=O)OCC)c1C	n	n	81	n	51	n
CCOC(=O)c1c(C)oc2c1c(C(c1cccnc1)N1CCOCC1)c(O)c1ccccc12 (stereo not drawn)	1.3µM	n	123	u	49	n
CC(C)NC(=O)CSc1cn(CC(=O)N2CCCCCC2)c2ccccc12	n	x	x	x	x	n
CC(C)N1CCN(C(=O)c2ccc([N+](=O)[O-])cc2)CC1	x	x	x	x	x	n
COc1ccc(NC(=O)N(Cc2ccco2)C2CCN(C(C)=O)CC2)c(OC)c1	n	x	x	x	x	n
Oc1ccccc1/C=N/Nc1nccnc1Cl	n	16µM	n	n	38	n
CCc1ccc(C(=O)NNc2ccc(F)cc2)cc1	u	n	41	n	n	n
SMILES	Sm TGR inh	LmPK inh	Shiga inhibitor	FBPA Giardia inh	CHX counter	Tb PYK inh
COc1cc(C2C(C#N)=C(N)OC3=C2C(=O)CC(C)(C)C3)ccc1OCCN1CCOCC1 (stereo not drawn)	n	n	n	n	21	n
CCCCNC(=O)CSc1nc2ccc(N3CCOCC3)cc2c(=O)n1Cc1ccc(OC)cc1	n	n	n	u	n	n
O=c1c2ccccc2n(Cc2ccccc2Cl)c(=O)n1CCc1ccccc1	n	x	x	x	x	n
O=C(CSc1ncn[nH]1)Nc1nc(-c2ccccc2)ns1	n	n	49	n	34	n
COc1ccc(C(=O)OCC(=O)c2ccc[nH]2)c(OC)c1	x	x	x	x	x	n
O=C(O)CC/C=C\CC[C@H]1[C@@H](N2CCCCC2)[C@@H](O)C[C@@H]1OCc1ccc(-c2ccccc2)cc1	x	x	x	n	x	x
COc1ccc(C2=C(SC)CC2=NC(C)(C)C)cc1	n	n	n	n	13	n
O=C1c2ccccc2C(=O)N1CC(O)COc1ccc(Cl)cc1 (stereo not drawn)	n	n	n	n	18.5	n
CCOc1ccc(N(CC)S(=O)(=O)N2CCCC(C(=O)Nc3ccc(NC(C)=O)cc3)C2)cc1 (stereo not drawn)	n	x	x	x	x	n
Cc1csc(CN(C)C(=O)CC2C(=O)NCCN2Cc2ccc(F)cc2Cl)n1 (stereo not drawn)	12.6µM	n	n	x	n	n
CCC(=O)c1ccc(OCCN2CCOCC2)cc1	n	n	n	n	n	n
COc1ccc(/C=C/C=N/NC(=O)COc2ccc(OC)cc2)cc1	n	n	43	n	n	n
O=C(CCCN1C(=O)[C@H]2CC=CC[C@H]2C1=O)NCc1nc(-c2ccc(Cl)cc2)no1	n	n	n	x	n	n
Cn1cc(/C=N\NC(=O)c2cccs2)c2ccccc21	n	n	63	n	49	n
COc1ccc(Cl)cc1NC(=O)N1CCN(Cc2cc(=O)n3nc(-c4ccccc4)sc3n2)CC1	n	x	x	x	x	n
CCCCn1nnnc1C1(C)CCC(=O)N1Cc1ccc(C)cc1 (stereo not drawn)	x	x	x	x	x	n
CC/C(=N\NC(=O)c1ccc(Br)cc1)c1ccccc1	x	n	n	n	n	n
COc1cc2c(cc1OC)C1=C(C#N)COCN1CC2	20µM	n	n	u	n	n
O=C(CSc1nnc(-c2ccc(Cl)cc2)o1)N1CCOCC1	n	n	81	n	53	n
O=[N+]([O-])c1ccc(N/N=C/c2ccccc2)c(F)c1	n	n	63	n	74	n
O=C(Nc1ccc(F)c(Cl)c1)c1ccccc1NC(=O)C1CCCCC1C(=O)O (stereo not drawn)	x	x	x	x	x	n
Cc1cccc(NC(=S)NNC(=O)c2sccc2C)c1	n	u	n	n	25	n
Oc1ccc(Cl)cc1CNc1cnc2ccccc2c1	n	n	n	n	14.5	n
O=C(Nc1ccccc1F)NC1CC1	n	n	52.1	n	n	n
Cc1ccc2c(c1)Sc1c(ccc3ccccc13)N2	n	n	84.6	u	53.5	n
SMILES	Sm TGR inh	LmPK inh	Shiga inhibitor	FBPA Giardia inh	CHX counter	Tb PYK inh
CCOC(=O)c1[nH]c(C)c(CCC(=O)Nc2ccccc2OCC)c1C	n	x	x	x	x	n
COc1ccc(-c2cn3cc(C)ccc3n2)cc1F	n	n	n	u	16	n
CC(C)C(=O)Nc1ccc(NC(=S)NC(=O)c2cc3ccccc3o2)cc1	n	n	n	n	n	n
O=C(Cn1ncc2c3ccccc3n(Cc3cccc(Cl)c3)c2c1=O)Nc1ccc(F)cc1F	n	x	x	x	x	n
O=C(CCNc1cccc(F)c1)c1cc2ccccc2o1	0.355µM	n	n	n	43.8	n
CCCCN=C1NN=C(c2ccc(C)c(C)c2)CS1	n	n	87	n	44	n
CC(=O)N1CCc2cc(Br)cc(S(=O)(=O)N3CCC(C(=O)Nc4ccc(C(C)C)cc4)CC3)c21	n	x	x	x	x	n
